Source: PubChem (several laboratories)
Shown are actives, neighbours in structure and some others; about 3% of the full set was active somewhere.
Bfl-1 A1 inh: inhibitors of the anti-apoptotic protein A1, read as caspase activation; MEF A1-2A-BIM cells, Caspase-Glo 3/7 luminescence, 3 h; percent of clofoctol response, vehicle zero; caspase activation, % (no concentration beside the values); 0.066% of 330,000 active;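 active = over half of replicate activation scores above 10%, or exactly half above 10 with the replicate mean above 10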
NLRP3 yeast inh: blocks the NALP3 inflammasome reconstituted in yeast; Yeast reconstituted NLRP3/ASC/caspase-1, beta-gal luminescence, 24 h; inhibition, % at 10 µM; 0.39% of 330,000 active; AID 2825;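 active = inhibition of 50% or more; inactive = inhibition below 50%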;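 note: plate controls were induced DMSO wells for no effect and uninduced yeast grown without galactose for full effect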
NALP1 yeast inh: blocks the NALP1 inflammasome reconstituted in yeast | inhibition, % at 10 µM | AID 2071 | S. cerevisiae NALP1/ASC/caspase-1 growth, X-gal OD620, 72 h | 0.61% of 280,000 active; in the data active = inhibition mostly above about 24%, no sharp cut-off; inactive = mostly below about 32%
CHT allo act: human CHT allosteric activation. Q9GZV3. AID 488977. 0.49% of 310,000 active. B-score at 10 µM. CHT-expressing cells, membrane potential dye, choline EC20; stronger effect = higher value; LV-AA mutant CHT in HEK293 cells;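 active = initial fluorescence not abnormally high and integrated response B-score, plate-corrected, over 3 SD above library mean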
Target sequence (Q9GZV3 whole entry, looked up): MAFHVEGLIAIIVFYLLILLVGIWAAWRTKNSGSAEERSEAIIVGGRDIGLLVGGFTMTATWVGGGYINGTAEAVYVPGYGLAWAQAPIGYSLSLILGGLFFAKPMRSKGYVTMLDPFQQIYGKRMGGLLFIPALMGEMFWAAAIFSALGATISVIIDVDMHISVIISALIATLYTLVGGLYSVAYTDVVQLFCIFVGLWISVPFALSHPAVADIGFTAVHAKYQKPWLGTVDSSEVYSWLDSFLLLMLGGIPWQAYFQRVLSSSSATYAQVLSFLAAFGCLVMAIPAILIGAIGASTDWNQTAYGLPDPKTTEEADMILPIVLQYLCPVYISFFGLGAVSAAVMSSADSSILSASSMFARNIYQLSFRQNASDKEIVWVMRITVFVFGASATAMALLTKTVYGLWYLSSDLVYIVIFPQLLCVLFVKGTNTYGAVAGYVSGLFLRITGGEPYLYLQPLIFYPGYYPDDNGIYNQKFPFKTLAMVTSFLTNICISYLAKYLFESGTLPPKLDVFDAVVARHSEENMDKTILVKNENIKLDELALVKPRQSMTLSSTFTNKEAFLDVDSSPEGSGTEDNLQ
Mot1-301 SUMO: inhibitors of SUMOylation pathway: yeast Mot1-301 growth rescue | 1% of 320,000 active | growth rescue, % at 18.8 µM | S. cerevisiae Mot1-301 growth rescue, ATP luminescence, 38.5C; percent above DMSO median, 100 means doubled;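 active = every valid replicate shows activation above 250% relative to neutral control wells; inactive = the rest, any valid replicate at or below 250%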;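 note: OY570 slx delta 5 strain wells were the positive control but not used for scaling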
CHT block: human CHT choline transport inhibition; Q9GZV3; CHT-expressing cells, membrane potential dye, choline response; stronger effect = lower value; B-score at 10 µM; 0.86% of 310,000 active; AID 488975;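 active = B-score over 3 SD under the library average, and starting fluorescence ratio not unusually high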;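 note: choline stimulus applied at its EC90 after an EC20 pre-addition; B-score computed on integrated fluorescence ratio after choline addition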
Starred values were filed as active, the others as inactive; i = inactive; / = no result shown; + = active, no number.

SMILES	Bfl-1 A1 inh	NLRP3 yeast inh	NALP1 yeast inh	CHT allo act	Mot1-301 SUMO	CHT block
CCOC(=O)N1CCN(c2ccnc3cc(Cl)ccc23)CC1	0.4	15.1	5.8	i	88.5	i
NC(=O)c1cc2cc(Cl)ccc2o/c1=N/NC(=O)c1cccs1	0.2	-3.8	-1.7	i	139.2	i
Nc1nc2ccccc2n1CCOc1ccccc1Cl	0.6	-0.4	8.5	i	3.5	-13.9*
O=C(c1cccs1)N1CCC(c2nc3c(nnn3Cc3c(Cl)cccc3Cl)c(=O)[nH]2)CC1	0.5	18.4	-16.7	i	2.3	i
Cc1nc(NCCc2ccccc2)c2oc3ccccc3c2n1	-0.1	7.0	19.5	6.26*	-13.1	i
Cc1ccccc1Nc1c(-c2cccnc2)nc2ccc(Br)cn12	0.5	18.7	3.9	i	-8.8	i
CN(C)C(CNC(=O)C1CCN(S(=O)(=O)c2ccccc2C(F)(F)F)CC1)Cc1ccccc1 (centres undefined)	/	12.8	/	/	/	/
COc1cc(NC(=O)C2CC(c3c(F)cccc3Cl)=NO2)c(OC)cc1Cl (centres undefined)	-0.1	25.2	15.3	i	-7.4	i
O=C(N/N=C/c1sc(N2CCCCC2)nc1-c1cccs1)C1CC1	0.5	11.9	31.2*	i	36.9	i
O=C(N/N=C/c1cc(Br)ccc1O)c1ccccc1Cl	0.2	16.8	59.1*	i	-23.4	i
CCc1nccn1S(=O)(=O)c1ccc(OC)c(C)c1C	-0.1	6.2	34.1*	i	1.5	i
Cc1csc(NC(=O)CSc2nccn2C)n1	-1.2	22.4	11.8	i	-2.7	i
CCN1C(=O)[C@H]2[C@@H](c3ccc(-c4cccc(Cl)c4)cc3)N3CCCC[C@@]3(C(=O)OC)[C@H]2C1=O	-0.8	17.8	/	i	14.1	i
Cc1ccc(/C=N/NC(=O)c2cc(C)oc2C)cc1	-7.5	20.5	36.4*	i	4.3	i
COC(=O)C(C)Oc1ccc(Oc2nc(Cl)ccc2Cl)cc1 (centres undefined)	0.1	10.0	9.1	i	4.4	i
O=c1cc(-c2ccccc2Cl)oc2c(NS(=O)(=O)c3cc(Cl)cc(Cl)c3O)ccc(O)c12	0.5	-9.7	26.2	i	-16.9	-9.84*
Cc1ccc(NC(=O)/C(Cl)=C/c2ccccc2)cc1C	-0.1	35.6	36.7*	i	17.4	i
O=C(Nc1cccc2cccnc12)c1ccccc1Cl	0.0	6.0	/	i	332.5*	i
O=C(COC(=O)c1ccccc1Br)NCCC1=CCCCC1	-0.1	8.3	38.4*	i	14.3	i
Cc1ccc(CNc2nc3ccccc3n3nnnc23)cc1	-0.6	19.4	5.1	i	-15.5	i
COc1ccc(C(=O)n2nc(C#N)c(C#N)c2N)cc1	1.5	17.6	37.0*	i	-22.5	i
COC(=O)C1=C(C)Nc2nnnn2C1c1ccccc1Cl (centres undefined)	0.0	19.9	-86.4	i	338.9*	i
COc1ccc(NC(=O)CN(C)C(=O)Cc2c(C)nc3ccccc3c2C)cc1	-0.5	11.3	/	i	-14.4	i
COCCCN(CCCN)Cc1ccco1	-0.1	45.0	70.6*	i	-7.4	i
O=C(c1cccc(Cl)c1)N1CCN(c2ncnc3c2cnn3-c2ccccc2)CC1	-0.7	13.4	24.8*	i	254.3	i
CCS(=O)(=O)c1nc(S(=O)(=O)c2ccc(Cl)cc2)c(N2CCN(CCO)CC2)s1	1.2	5.1	24.0	i	4.4	i
CCN(CC)c1ccc2c(O)cc(=O)oc2c1	0.1	3.2	0.2	i	-13.7	i
Cc1nn(C)c(C)c1C(C)NC(=O)c1cc(COc2ccc(F)c(F)c2)on1 (centres undefined)	0.5	19.2	1.8	i	1.5	i
CCOC(=O)c1sc(NC(=O)c2ccc(S(=O)(=O)N(C)C)cc2)cc1C	0.4	-10.0	40.7*	i	4.2	i
